This is an account of results in PubChem BioAssay (NCI).

Compounds without any hit were thinned out: in the full panel of roughly 83,000, 20% have a hit.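 The endpoint reported here, percent growth, reads 100 for growth as untreated, 0 for no net growth and -100 for all cells dead.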 The source made the active and inactive calls. Rule for the calls: active = growth percent below 10; inactive = the rest.

The experiment deals with BT-549 breast. The experiment is described as follows: NCI-60 one-dose screen, 48 h (100 = growth as untreated, 0 = no growth, -100 = all killed). Particulars: 10 µM unless noted.
Regarding `ClC(Cl)c1nc(-c2cccs2)n2nc(-c3ccccc3)cc2n1`, the growth is 87.4% (inactive).
For the compound `O=C(COc1ccc(C2SCC(=O)N2c2ccccc2)cc1)c1ccccc1` (stereo unspecified), the growth is 92% (inactive).
Turning to `c1ccc(-c2n(Cc3ccc4ccccc4c3)c3c4ccccc4c4ccccc4c3[n+]2Cc2ccc3ccccc3c2)cc1`, the growth was -69.9% (active).
With `O=C1[C@@H]2Cc3c([nH]c4ccccc34)[C@H](c3c(Cl)cccc3Cl)N2C(=O)CN1C1CCN(Cc2c(F)cccc2F)CC1`, the growth was 80.4% (inactive).
`NCCN1CCN(c2nc(-c3ccccc3)nc3nc(-c4ccccc4)oc23)CC1`: the growth was 92.5% (inactive).
With `C/C(=C(/C)C1CC1CCN(C(=O)c1ccccn1)S(=O)(=O)c1ccc(C)cc1)C1CCCCC1` (stereo unspecified), the growth was 120% (inactive).
Then `Cc1nn(-c2ccccc2)cc1/C=N/Nc1nc(Nc2ccccc2)nc(Nc2ccc(S(N)(=O)=O)cc2)n1`, with 21.5% (inactive); and `Brc1cccc(/C=N/Nc2nc(N/N=C/c3cccc(Br)c3)nc(N3CCOCC3)n2)c1`, with 52.7% (inactive).
With `COc1cc(/C=C2\SC(=O)NC2=O)ccc1OCC(=O)Nc1ccc(C(=O)/C=C/c2cc3ccccc3nc2Cl)cc1` the figure was 72.9% (inactive); with `O=c1oc2ccc(-c3ccc(F)cc3F)cc2c(=O)n1-c1ccc(F)c(F)c1`, -2.01% (active).
With `CC[C@@](C)(NC(=O)C(C)(C)NC(=O)[C@@H](NC(=O)[C@@H]1CCCN1C(=O)C(C)(C)NC(=O)[C@H](CC(C)C)NC(=O)CNC(=O)C(C)(C)NC(=O)[C@@H](NC(=O)C(C)(C)NC(=O)[C@H](CCC(N)=O)NC(=O)[C@H](C)NC(=O)C(C)(C)NC(=O)[C@H](C)NC(=O)C(C)(C)NC(=O)[C@@H]1CCCN1C(=O)C(C)(C)NC(C)=O)C(C)C)C(C)C)C(=O)N[C@@H](CCC(N)=O)C(=O)N[C@@H](CCC(N)=O)C(=O)N[C@H](CO)Cc1ccccc1` the figure was -50.2% [4.25 µM] (active).
